The list is not random: actives were taken first. Their share in the collection is about 21%.
Pf growth 48h: Primary qHTS for delayed death inhibitors of the malarial parasite plastid, 48 hour incubation. AID 504832, 2011. Potency, µM (doses to about 28.7 µM), for inactives: top-dose activity change, negative = inhibition, actives largely listed as inhibitors. P. falciparum luciferase growth in erythrocytes, 48 h. 5.9% of 310,000 active; also: potency is read from the fitted curve at half-maximal effect; % is scaled to controls: 0 for no effect and ±100 for the full control effect
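Growth was read as firefly luciferase luminescence after a 48 h, 37 C, 5% CO2 exposure of compounds to reporter-bearing P. falciparum cultures (0.1% parasitemia, 2% hematocrit final) in Albumax-supplemented RPMI 1640.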
Pf growth 96h: Primary qHTS for delayed death inhibitors of the malarial parasite plastid, 96 hour incubation; Potency, µM (titrated, usually from 28.7 µM), for inactives: top-dose activity change, negative = inhibition, actives largely listed as inhibitors; 6.9% of 320,000 active; P. falciparum luciferase reporter growth, 96 h; also: potency is read from the fitted curve at half-maximal effect; % is scaled to controls: 0 for no effect and ±100 for the full control effect
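Readout is luminescence from an integrated firefly luciferase in P. falciparum. Red cells, 2% hematocrit and 0.05% parasitemia final, were cultured with compound through two parasite generations (96 hours) at 37 C, 5% CO2.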
Shiga toxin inh: A qHTS for Small Molecule Inhibitors of Shiga Toxin; Vero cells, Shiga toxin protein synthesis inhibition reporter; inhibition, % at 38.7 µM; 9.2% of 290,000 active; in the data active = inhibition mostly above about 28%, no sharp cut-off; inactive = mostly below about 43%; also: 0% is about no effect
SARS PLP yeast: qHTS of Yeast-based Assay for SARS-CoV PLP | S. cerevisiae expressing SARS-CoV PLpro, growth rescue | Potency, µM (highest dose often 32.9 µM), for inactives: at the top dose activity, positive = growth rescue, hits mostly activators | 0.19% of 330,000 active | AID 485353, 2010; calls by dose curve; also: potency is read from the fitted curve at half-maximal effect; 0% is about no effect; nearly all actives have a fitted effect of over 55% in size
Cycloheximide cs: Cycloheximide Counterscreen for Small Molecule Inhibitors of Shiga Toxin; max response, %; 12% of 300,000 active; cell reporter, cycloheximide protein synthesis inhibition counterscreen; in the data active = max response mostly above about 13%, no sharp cut-off; inactive = mostly below about 14%; also: read at 38.3 µM for the half of the compounds with a filed dose; 0% is about no effect
NS1 function inh: qHTS Assay for Inhibitors of Influenza NS1 Protein Function. Potency, µM (highest dose often 46.1 µM), without a hit: at the top dose activity, positive = more growth. 0.4% of 270,000 active. AID 2326, 2010; calls by dose curve; also: potency is read from the fitted curve at half-maximal effect; actives are rising curves; nearly all actives have a fitted effect of over 50% in size
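OD600 was taken as the measure of yeast growth restored by compound in an NS1-expressing S. cerevisiae strain. Cells had been washed out of glucose medium and diluted 1:100 into galactose -URA medium, pH 6.0.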
Active calls of the source: *; i = inactive; ? = inconclusive; . = not tested or not shown; [ ] = another dose, or the depositor's remark. Unless noted, calls follow the shape of the dose curve; as a rule, active = well fitted inhibition curve with a large enough effect; inconclusive = small, poorly fitted or top-dose-only effect, or another doubt; inactive = no such curve, though single readings can be large or run the other way.

SMILES	Pf growth 48h	Pf growth 96h	Shiga toxin inh	SARS PLP yeast	Cycloheximide cs	NS1 function inh
S=C(NCCCN1CCOCC1)Nc1cccc(-c2nnc3n2CCCCC3)c1	3%	?	24	1%	-5	.
COC(=O)C1=C(c2ccccc2OCc2ccccc2)C[C@@H]2CC[C@H]1N2C(=O)NCc1ccc(C(F)(F)F)cc1	13µM*	?	.	2%	.	.
CC(=O)Nc1ccc(S(=O)(=O)NC(C(=O)O)C2=CCC=CC2)cc1 (stereo not given)	28%	3.7µM*	12	2%	8	-4%
CCOc1ccc2nc(N3CCC(C(=O)N4CCN(C(=O)c5ccco5)CC4)CC3)sc2c1	13µM*	?	13	-30%	10	-11%
COc1ccc(NC(=O)c2cccc(OC(=S)N3CCOCC3)c2)cc1	?	49%	21	1%	6	-2%
CCOC(=O)N1CCC(Nc2c(Nc3cccc(CC)c3)c(=O)c2=O)CC1	10µM*	?	-20	-1%	4	-8%
CC1CC(C)CN(C(=O)c2ccc(-c3ccc([N+](=O)[O-])cc3)o2)C1 (stereo not given)	57%	33%	.	3%	.	.
OC1(c2cccc(C(F)(F)F)c2)CCNCC1	-1%	13µM*	16	6%	-2	1%
O=C(C1CCCN1S(=O)(=O)c1ccc(Cl)cc1)N1CCCCC1 (stereo not given)	1%	31%	4	2%	-3	7%
CCOc1ccc(CNC(=S)Nc2ccccc2)cc1Cl	?	i	-2	16%	-2	-14%
CCC(C)(C)NC(=O)CN(C(=O)c1csnn1)c1ccccc1-c1ccccc1	?	25%	-2	1%	-2	-10%
COc1ccc(CCNC(=O)Nc2ccc3c(c2)OCO3)cc1OC	-8%	?	11	0%	6	-2%
Cc1cc(C)cc(C(=O)Nc2cccc(NC(=O)c3ccco3)c2)c1	?	-21%	19	-11%	21*	-43%
CCOc1ccc(-c2[nH]ncc2Oc2cccc(OC)c2)c(O)c1	?	?	-11	-36%	3	-120%
CN1CCN(Cc2ccc3ccccc3c2)CC1	?	12µM*	9	10%	-2	0%
CN1CCN(C(=O)CSc2ccc(C(F)(F)F)cc2[N+](=O)[O-])CC1	15%	18%	-11	-26%	-2	-6%
CCOC(=O)c1ccc(N2Cc3cc(C)c(C)cc3C2)cc1O	32%	0%	17	2%	19*	3%
O=C(O)CCCc1nc2ccccc2s1	1%	.	-3	1%	-2	-1%
Cc1ccc2nc(N3CCC(C(=O)NC4CCCCC4)CC3)sc2c1	-15%	?	-2	1%	-9	-20%
CC1=N/C(=C\c2ccc([N+](=O)[O-])cc2)C(=O)N1c1ccc(Br)c(C)c1	?	-1%	12	8%	12	1%
COc1cccc(NC(=O)CSc2nnc(-c3cc(C)n(-c4ccccc4)c3C)o2)c1	171%	10µM*	101*	-3%	48*	-41%
COc1ccc(-c2nnc(-c3ccc(F)cc3)o2)cc1	236%	10%	90*	-2%	48*	-2%
CCN(CC(=O)Nc1ccc2c(c1)OCCO2)C(=O)c1ccc([N+](=O)[O-])s1	-14%	?	.	1%	.	.
CC(=O)Nc1ccc(-c2csc(NC(=O)C3CSC4(C)CCC(=O)N34)n2)cc1 (stereo not given)	?	4%	.	.	.	.
CCC(CO)Oc1cc(NC(=O)c2cccc(Cl)c2)c2ncn(C(C)C)c2c1 (stereo not given)	?	?	.	-10%	.	.
SMILES	Pf growth 48h	Pf growth 96h	Shiga toxin inh	SARS PLP yeast	Cycloheximide cs	NS1 function inh
CCOc1ccc2c(c1)C(c1cccs1)=NNC(c1cccnc1)=N2	-23%	-19%	0	2%	10	.
COc1ccc(C(CC(=O)Nc2nccs2)n2cccc2)cc1 (stereo not given)	113%	0%	150*	0%	31*	-8%
CC(C)OCCCNC(=O)NC12CC3CC(CC(C3)C1)C2	-1%	4%	15	4%	13*	-7%
CN1CCCC(OC(=O)c2ccc3c(c2)OCCO3)C1 (stereo not given)	45%	.	21	-2%	13*	-6%
COC(=O)c1ccc(N2CN=C(c3ccc(C)cc3)NC2=S)cc1	-7%	31%	13	-41%	10	1%
CCN(CC)S(=O)(=O)c1cc(C(=O)Nc2cc(C)on2)ccc1Cl	?	?	-5	6%	18	2%

Bioassay records as filed in PubChem.
